Most compounds without a hit are left out; they make up all but 19% or so of the library.
TDP1 cell noCPT: qHTS for Inhibitors of human tyrosyl-DNA phosphodiesterase 1 (TDP1): qHTS in cells in absence of CPT; Potency, µM (doses to about 46.2 µM), for inactives: at the top dose activity change, negative = growth inhibition, actives largely listed as inhibitors; DT40 Tdp1-/- hTDP1 cells, no CPT, ATP luminescence, 48 h; hit rate 15% among 420,000; AID 686978, 2013; also: potency is read from the fitted curve at half-maximal effect; nearly all actives have a fitted effect of over 55% in size
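Chicken DT40 Tdp1-/- cells complemented with human TDP1, screened without camptothecin (DMSO vehicle only), 400 cells/well. Compounds pin-transferred, cells incubated at 37 °C for at least 48 hr. Growth read as ATP-dependent luminescence (CellTiter-Glo, 30 min at RT).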
IL1B secr inh: inflammasome signaling inhibition, IL-1 beta readout; THP-1 LPS/ATP IL-1B secretion, AlphaLISA, 16 h; active compounds read low; AID 743279; hit rate 4.7% among 360,000; activity change, % at 57.5 µM; in the data active = activity change below about -50%; inconclusive = mostly about -30% to -49%
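Secreted IL-1B measured by AlphaLISA bead assay after 16 h compound exposure of THP-1 cells; compounds (final up to 57.5 uM) added 1 h before LPS (250 ng/mL) and ATP (1.25 mM) stimulation; lower signal means less secretion.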
DT40 TDP1 CPT: growth inhibition of DT40 Tdp1-/-;hTDP1 cells with camptothecin (screen for TDP1 inhibitors); Potency, µM (titrated, usually from 46.2 µM), inactives show at the highest dose activity change, negative = growth inhibition, most hits filed as inhibitors; hit rate 12% among 420,000; chicken DT40 Tdp1-/-;hTDP1 cells + 20 nM CPT, ATP luminescence, 48 h; also: potency is read from the fitted curve at half-maximal effect; nearly all actives have a fitted effect of over 55% in size
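Chicken DT40 Tdp1-/- cells stably complemented with human TDP1 were seeded at 400 cells/well in medium containing 20 nM camptothecin, exposed to pin-transferred compounds, and grown at 37 °C for at least 48 hr. Viability was read as ATP luminescence.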
HT1080-NT tox: kills 2HG-producing HT-1080-NT fibrosarcoma cells | Potency, µM (top dose mostly 46.1 µM), inactives show at the highest dose activity, negative = less viability, usual class: cytotoxic | HT-1080-NT fibrosarcoma viability, CellTiter-Glo ATP luminescence, 48 h | hit rate 1.6% among 360,000;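 also: NT is the 2HG producing partner of a matched IDH1 knockdown line; potency is read from the fitted curve at half-maximal effect; 0% = DMSO-treated cells and -100% = media-only wells without cells; nearly all actives have a fitted effect of over 55% in size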
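HT-1080-NT; 750 cells/well; 5% FBS RPMI; 48 h compound, 37 degrees C; CellTiter-Glo luminescence; curve fitting and curve-class assignment.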
uPA surface inh: blocks generation of uPA at the cell surface | cell surface uPA generation assay, qHTS | Potency, µM (titrated, usually from 38.3 µM), without a hit: top-dose activity change, negative = inhibition, most hits filed as inhibitors | hit rate 0.31% among 330,000 | AID 540303; active = well fitted inhibition curve with a large enough effect; inconclusive = small, poorly fitted or top-dose-only effect; inactive = no such curve, though single readings can be large or run the other way; tested in mouse RAW 264.7 cells; also: potency is read from the fitted curve at half-maximal effect; nearly all actives have a fitted effect of over 55% in size
HT1080 IDH1KD tx: HT-1080 IDH1 knockdown cell toxicity (counter line); HT-1080 IDH1 knockdown viability, ATP luminescence, 48 h; Potency, µM (titrated, usually from 46.1 µM), for the others: at the highest dose activity, negative = toxicity, usual class: cytotoxic; hit rate 2% among 360,000;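 also: potency is read from the fitted curve at half-maximal effect; 0% = DMSO wells and -100% = cell-free medium wells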
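Cytotoxicity counter-line: IDH1KD HT-1080, 48 h, CellTiter-Glo. Curves classed by r2, magnitude and activity.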
* = called active by the depositor; u = inconclusive; x = no result shown. Unless noted, calls follow the shape of the dose curve; as a rule, active = well fitted curve in the direction sought with a large enough effect; inconclusive = small, poorly fitted or top-dose-only effect, or another doubt; inactive = no such curve, though single readings can be large; an effect the other way counts as inactive or inconclusive. Unless noted, % is scaled to controls: 0 for no effect and ±100 for the full control effect.

SMILES	TDP1 cell noCPT	IL1B secr inh	DT40 TDP1 CPT	HT1080-NT tox	uPA surface inh	HT1080 IDH1KD tx
Clc1ccc(OCc2nn3c(C4CCCCC4)nnc3s2)cc1	21µM*	-9	21µM*	u	5%	u
O=c1[nH]c(SCc2nc3c(cnn3-c3ccccc3)c(=O)[nH]2)nc2ccccc12	21µM*	5	u	-21%	-14%	u
Cc1ccc(-n2c(SCC(=O)N/N=C/c3c(C)nn(-c4ccccc4)c3C)nc3ccccc3c2=O)cc1	u	6	21µM*	-17%	16%	-22%
COc1ccc(-c2noc(CSc3nnc(-c4ccc(Cl)cc4)n3C)n2)cc1OC	16µM*	x	u	x	x	x
Cc1ccc(C)c(N2CCN(C(=O)c3cc(S(=O)(=O)N4CCCCC4)cn3C)CC2)c1	18µM*	x	21µM*	x	x	x
CC(NC(=O)c1ccc2c(=O)n3c(nc2c1)CCC3)c1ccc(S(N)(=O)=O)cc1 (centres undefined)	11%	8	13%	15%	1%	9%
FC(F)(F)c1ccccc1Cc1c(-c2cccc(Cl)c2)nc2c3ccccc3ccn12	21µM*	16	u	5%	x	-1%
CN1CCN(NC(=O)c2cc(-c3ccc(Cl)s3)nc3ccccc23)CC1	15µM*	-3	u	-15%	-6%	-8%
O=c1[nH]c2cc3c(cc2cc1CN(CCO)S(=O)(=O)c1ccccc1)OCCO3	-28%	25	-12%	-2%	0%	0%
COc1ccc(NC(=O)CN2CCN(S(=O)(=O)N3CCCCCC3)CC2)cc1	-13%	-7	2%	0%	4%	2%
N#CC1(Nc2cccc(Cl)c2)CCCC1	-23%	9	8%	2%	2%	4%
NC(Cc1ccccc1)C(=O)O (centres undefined)	-3%	x	-2%	x	x	x
COc1ccc(C)cc1NC(=O)c1oc2ccc(S(=O)(=O)N(C)C3CCCCC3)cc2c1C	0%	x	-3%	x	x	x
CC(C)CC1(C(=O)NCc2cc(F)cc(C(F)(F)F)c2)C=CCN1C(=O)c1ccccc1 (centres undefined)	29µM*	45	u	-15%	-23%	-3%
CCc1nc2ccccc2c(C(=O)OCC(=O)NCc2ccc3c(c2)OCO3)c1C	18µM*	-8	u	-30%	2%	-21%
COc1ccccc1C1=NNC(=Nc2cccc(S(=O)(=O)N(C)C)c2)SC1	u	-72*	u	u	-12%	u
CCCCNC(=O)C1(C)CCCCN1C(=O)c1ccc(C)c(F)c1 (centres undefined)	-27%	41	-28%	22%	x	5%
COc1ccc(OC)c2sc(N(CCCN(C)C)C(=O)CCS(=O)(=O)c3ccccc3)nc12	0.65µM*	-107*	1.5µM*	-1%	u	u
C(=C\c1ccnc2ccccc12)/c1ccnc2ccccc12	18µM*	x	u	x	x	x
Cc1c(C(=O)NCc2cccc(F)c2)oc2c1-c1[nH]ncc1CC2	u	x	-18%	x	x	x
COc1ccc(C2=Cc3ccccc3C(CC(=O)C3CC3)N2c2ccc(-c3cc(OC)c(OC)c(OC)c3)cc2)cc1 (centres undefined)	-6%	16	-11%	13%	x	4%
OCCNc1ncnc2c1ncn2[C@H]1CN(Cc2ccco2)C[C@@H](CO)O1	0%	-6	16%	1%	x	14%
O=[S+]([O-])([O-])c1ccc2c(c1)cc([S+](=O)([O-])[O-])c1nn(-c3ccc(/C=C/c4ccc(-n5nc6c([S+](=O)([O-])[O-])cc7cc([S+](=O)([O-])[O-])ccc7c6n5)cc4[S+](=O)([O-])[O-])c([S+](=O)([O-])[O-])c3)nc12	0%	x	9%	x	x	x
Cc1ccc(S(=O)(=O)N2CCN(C(=O)CSc3nc(N)cc(=O)[nH]3)CC2)c(C)c1	0%	-17	14%	4%	-5%	0%
COc1cccc(N2CCN(c3ncnc4onc(-c5ccc(F)cc5)c34)CC2)c1	0%	x	5%	x	x	x
SMILES	TDP1 cell noCPT	IL1B secr inh	DT40 TDP1 CPT	HT1080-NT tox	uPA surface inh	HT1080 IDH1KD tx
COc1ccc(OC)c(-c2csc(NC(=O)Cc3ccccc3F)n2)c1	u	-62*	u	-25%	1%	-10%
O=C(NCCNC(=O)Oc1cccc2ccccc12)Oc1cccc2ccccc12	u	30	u	0%	0%	-1%
COC(=O)c1oc2ccccc2c1NC(=O)CN1CCCC1	-16%	-9	0%	0%	-12%	0%
Cc1ccc(NC(=O)COc2coc(CN3c4ccccc4CC3C)cc2=O)c(C)c1 (centres undefined)	13µM*	-1	u	-4%	24%	-7%
COCc1cc(=O)[nH]c(Nc2nc(C)c3ccccc3n2)n1	16µM*	-65*	21µM*	u	-15%	u
CCCn1c(SCC(=O)Nc2cc(C(=O)O)ccc2C)nc2sc3c(c2c1=O)CCC3	u	0	u	2%	-3%	4%
COc1ccc(CC2(CO)COc3ccccc3C2=O)cc1 (centres undefined)	16µM*	24	u	u	-7%	u
Cc1cccc(C(=O)N2CCCC(N3CCN(c4ccccc4)CC3)C2)n1 (centres undefined)	10%	47	-20%	1%	2%	10%
COc1ccc(-c2nnc(SCC(=O)Nc3cccc(Cl)c3C)nc2-c2ccc(OC)cc2)cc1	10µM*	x	u	x	x	x
Cc1cc(C)cc(CC2CC(=O)N(c3ccc([N+](=O)[O-])cc3)C2=O)c1 (centres undefined)	-11%	-10	12%	-1%	1%	5%
O=C1OCCN1C(=O)[C@H]1[C@H](c2ccc([N+](=O)[O-])cc2)C(c2ccc(F)cc2)=NN1c1ccccc1	-24%	-51*	u	-14%	-12%	-28%
O=C(Nc1ccccc1Oc1ccccc1)C1CCCC1	-19%	0	-12%	5%	-4%	20%
